# Test results: PubChem BioAssay (Tox21)
# Values joined by “and” are separate entries in the source; they are usually repeats but may differ in a detail not shown here. Equal values may be shown once. Records with an inconclusive call do not appear. A call without a number means that no potency is given here. Where a structure was tested more than once in an assay, its records may differ in their call. Active and inactive are the calls of the source. Unless noted, calls come from the whole dose curve; as a rule, active = well fitted curve in the direction sought with a large enough effect in the repeat runs; inconclusive = weak or mixed curves; inactive = no such curve, though single readings can be large; an effect the other way counts as inactive or inconclusive.
# How the values were obtained:
# [1] = qHTS assay to identify small molecule agonists of the RXR signaling pathway - cell viability counter screen (AID 1159529); note: nearly all actives have a fitted effect of over 50% in size; note: potency is the fitted concentration of half-maximal effect
# Outline: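 Viability read-out for the RXR-alpha agonist qHTS: luminescent CellTiter-Glo signal after 30 min at RT. HEK 293T bla reporter cells, 2% charcoal-stripped FBS, 16 hr compound incubation; tetraoctyl ammonium bromide as cytotoxic control.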
# [2] = qHTS assay to identify small molecule antagonists of the estrogen related receptor (ERR) signaling pathway from Tox21 library - cell viability counter screen (AID 1224834); note: nearly all actives have a fitted effect of over 30% in size; note: potency is the fitted concentration of half-maximal effect
# Outline: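 Seeded ERR cells were rested 6 h at 37 C/5% CO2 before compounds, positive and negative controls or DMSO were added. Incubation continued for 17.5 h, and viability was then quantified by CellTiter-Fluor fluorescence.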
# [3] = molecular target: Luciferin 4-monooxygenase (Photinus pyralis) (UniProt P08659); experiment: qHTS assay to identify small molecule inhibitors of firefly luciferase (AID 1224835); note: nearly all actives have a fitted effect of over 25% in size; note: potency is the fitted concentration of half-maximal effect
# Outline: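 Quantitative HTS format; KM concentrations of both substrates. Purified P. pyralis FLuc activity quantified from luminescence images.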
# [4] = qHTS assay to identify small molecule agonists of the constitutive androstane receptor (CAR) signaling pathway - cell viability counter screen (AID 1224836); note: nearly all actives have a fitted effect of over 45% in size; note: potency is the fitted concentration of half-maximal effect
# Outline: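 Multiplexed viability check: HepG2-CYP2B6-hCAR cells, 15-point compound dosing, 0.75 uM PK11195 final, 23 h at 37 C, CellTiter-Fluor fluorescence.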
# [5] = qHTS assay to identify small molecule antagonists of the constitutive androstane receptor (CAR) signaling pathway - cell viability counter screen (AID 1224837); note: nearly all actives have a fitted effect of over 45% in size; note: potency is the fitted concentration of half-maximal effect
# Outline: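 To flag cytotoxic false antagonists, HepG2 hCAR/CYP2B6-2.2kb cells were treated 23 hr with 15-concentration compound series and 50 nM CITCO at 37 C/5% CO2; CellTiter-Fluor fluorescence was the measured end point.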
# [6] = molecular target: Nuclear receptor subfamily 1 group I member 3 (Homo sapiens) (UniProt Q14994); experiment: qHTS assay to identify small molecule antagonists of the constitutive androstane receptor (CAR) signaling pathway (AID 1224838);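 note: HepG2 cells stably expressing hCAR with CYP2B6 luciferase reporter stimulated by CITCO; nearly all actives have a fitted effect of over 40% in size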; note: potency is the fitted concentration of half-maximal effect
# Outline: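 Human hepatoma HepG2 cells expressing hCAR and a CYP2B6 promoter (2.2 kb) luciferase construct; compound titration (15 points) with 50 nM CITCO final, 24 h at 37 C/5% CO2; luminescence via ONE-Glo after 30 min at room temperature.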
# [7] = molecular target: Nuclear receptor subfamily 1 group I member 3 (Homo sapiens) (UniProt Q14994); experiment: qHTS assay to identify small molecule agonists of the constitutive androstane receptor (CAR) signaling pathway (AID 1224839); note: nearly all actives have a fitted effect of over 15% in size; note: potency is the fitted concentration of half-maximal effect;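 for activation: HepG2 cells stably carrying human CAR and a CYP2B6 luciferase reporter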
# Outline: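 Using human hepatoma HepG2 cells engineered with hCAR and a CYP2B6-2.2kb reporter, 15-concentration compound series were incubated 24 h alongside PK11195 at 0.75 uM final, with luminescence quantified afterwards.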
# [8] = qHTS assay to identify small molecule antagonists of the estrogen related receptor signaling pathway with the pleiotropic PPARgamma coactivator (PGC) from Tox21 10K library - cell viability counter screen (AID 1224840; active = well fitted cell-killing curve with a large enough effect in the repeat runs, not every such curve was filed as active; note: nearly all actives have a fitted effect of over 40% in size; note: potency is the fitted concentration of half-maximal effect)
# Outline: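 Seeded PGC/ERR cells (2,000/well, 6 h, 37 C/5% CO2) get compound by pin tool; 17.5 h incubation at 37 C; CellTiter-Fluor added, 30 min, fluorescence measured.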
# [9] = qHTS assay to identify small molecule agonists of the hypoxia (HIF-1) signaling pathway - cell viability counter screen (AID 1224844; calls by dose curve; note: nearly all actives have a fitted effect of over 50% in size; note: potency is the fitted concentration of half-maximal effect)
# Outline: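 HRE-bla ME-180; 0.5% dFBS; cpd 17 h, 37C, 5% CO2; CellTiter-Glo lum., 30 min RT, post-FRET read, same wells.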
# [10] = qHTS assay to identify small molecule antagonists of the estrogen related receptor signaling pathway with the pleiotropic PPARgamma coactivator (PGC) cell viability counter screen (AID 1224822)
# Outline: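 Counter screen for cell viability: PGC/ERR cells, 6 h pre-incubation after plating, 17.5 h compound exposure at 37 C, fluorescence from CellTiter-Fluor after 30 min.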
# [11] = qHTS assay to identify small molecule antagonists of the retinoid acid receptor (RAR) signaling pathway - cell viability counter screen (AID 1159551); note: nearly all actives have a fitted effect of over 35% in size
# Outline: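 Measured by luminescent ATP detection, viability reflects C3RL4 cells treated 6 h at 37 C with test chemicals in the presence of 1 uM (final) retinol.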
# [12] = qHTS assay to identify small molecule antagonists of the estrogen related receptor signaling pathway with the pleiotropic PPARgamma coactivator (PGC) from Tox21 10K library (AID 1224841; call rule not given here; note: actives are mostly falling curves and most rising ones were filed inactive; nearly all actives have a fitted effect of over 50% in size; note: potency is the fitted concentration of half-maximal effect)
# Outline: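 Test chemicals dissolved in DMSO were applied to pre-incubated (6 h) PGC/ERR cells at 2,000 cells/well for an 18 h, 37 C treatment; reporter luminescence was then read using One-Glo.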
# [13] = qHTS assay to identify small molecule agonists of the estrogen related receptor signaling pathway with the pleiotropic PPARgamma coactivator (PGC) from Tox21 10K library (AID 1224842); note: nearly all actives have a fitted effect of over 15% in size; note: potency is the fitted concentration of half-maximal effect
# Outline: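 PGC/ERR reporter cells (NTP line) were seeded 2,000 per well, rested 6 h at 37 C/5% CO2, then pin-dosed with compounds in DMSO for 18 h at 37 C; luciferase read by One-Glo luminescence after 30 min at room temperature.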
# [14] = qHTS assay to identify small molecule antagonists of the estrogen related receptor (ERR) signaling pathway (AID 1224819;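 note: luminescence from an ERR-driven luciferase reporter measured with One-Glo reagent; nearly all actives have a fitted effect of over 50% in size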)
# Outline: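 Compounds dissolved in DMSO were pin-transferred onto ERR cells that had been plated 6 h earlier, and cells were then incubated 18 h at 37 C; signal was luciferase luminescence via One-Glo.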
# [15] = qHTS assay to identify small molecule agonists of the estrogen related receptor (ERR) signaling pathway (AID 1224820)
# Outline: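 Luminescence readout (One-Glo, 30 min RT) from NTP-supplied ERR cell line exposed to compounds for 18 h at 37 C. Cells seeded 2,000 per well and pre-incubated 6 h before pin-tool compound transfer.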
# [16] = system: estrogen-related receptor alpha (ERRalpha) with PGC-1alpha coactivator, human; experiment: qHTS assay to identify small molecule antagonists of the estrogen related receptor signaling pathway with the pleiotropic PPARgamma coactivator (PGC) (AID 1224821; calls by dose curve)
# Outline: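 PGC/ERR reporter cells; 6 h pre-incubation 37 C/5% CO2; pin-tool compound in DMSO, 18 h 37 C; One-Glo added, 30 min RT; luminescence read. qHTS antagonist mode.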
# [17] = qHTS assay to identify small molecule agonists of the estrogen related receptor signaling pathway with the pleiotropic PPARgamma coactivator (PGC) (AID 1224823)
# Outline: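 Luminescence readout (One-Glo, 30 min RT) from PGC/ERR cell line treated 18 h at 37 C with pin-tool-delivered DMSO compound solutions; cells plated 6 h before dosing. Quantitative HTS format.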
# [18] = molecular target: Thyrotropin receptor (Homo sapiens) (UniProt P16473); experiment: qHTS assay to identify small molecule agonists of the thyroid stimulating hormone receptor (TSHR) signaling pathway (AID 1224843; calls by dose curve; note: nearly all actives have a fitted effect of over 45% in size)
# Outline: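 Using 15 concentrations per compound in triplicate, cAMP production was monitored in TSHR-HEK293 cells after 30 min compound incubation at RT; HTRF reagents followed, with fluorescence intensity recorded after 1 h.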
# [19] = qHTS assay to identify small molecule agonists of the retinoic acid receptor (RAR) signaling pathway (AID 1159553); details: C3RL4 RARE luciferase reporter, agonist, 6 h; activation: at 73.3 µM (top of the series) unless noted
# Outline: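 6 hr compound exposure (DMSO vehicle) of overnight-plated C3RL4 RARE-luc cells at 37 C; luminescence quantified after 30 min RT with luciferase reagent.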
# [20] = qHTS assay to identify small molecule antagonists of the retinoic acid receptor (RAR) signaling pathway (AID 1159552; note: nearly all actives have a fitted effect of over 50% in size)
# Outline: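 Using a RARE-driven luciferase construct in C3RL4 cells, retinol at 1 uM final provided the agonist stimulus while compounds were co-applied. After 6 hours at 37 C, luminescence was recorded to flag inhibitors of retinol signaling.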
# Luciferin 4-monooxygenase (Photinus pyralis), sequence (P08659 whole entry, looked up): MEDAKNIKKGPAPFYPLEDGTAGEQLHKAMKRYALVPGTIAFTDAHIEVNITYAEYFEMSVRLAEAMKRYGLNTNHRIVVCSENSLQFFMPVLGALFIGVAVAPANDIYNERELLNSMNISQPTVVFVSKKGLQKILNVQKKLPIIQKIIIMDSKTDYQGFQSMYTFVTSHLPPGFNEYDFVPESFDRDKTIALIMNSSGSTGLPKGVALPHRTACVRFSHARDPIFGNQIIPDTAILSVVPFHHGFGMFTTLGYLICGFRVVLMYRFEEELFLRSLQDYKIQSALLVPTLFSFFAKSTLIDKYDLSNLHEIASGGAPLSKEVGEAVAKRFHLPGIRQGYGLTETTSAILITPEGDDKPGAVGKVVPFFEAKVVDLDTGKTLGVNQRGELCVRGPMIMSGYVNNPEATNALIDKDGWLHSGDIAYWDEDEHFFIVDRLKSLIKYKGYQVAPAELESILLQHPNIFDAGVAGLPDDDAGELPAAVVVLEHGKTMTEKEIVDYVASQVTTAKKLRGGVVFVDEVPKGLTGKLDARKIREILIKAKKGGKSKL
# Nuclear receptor subfamily 1 group I member 3 (Homo sapiens), sequence (Q14994 whole entry, looked up): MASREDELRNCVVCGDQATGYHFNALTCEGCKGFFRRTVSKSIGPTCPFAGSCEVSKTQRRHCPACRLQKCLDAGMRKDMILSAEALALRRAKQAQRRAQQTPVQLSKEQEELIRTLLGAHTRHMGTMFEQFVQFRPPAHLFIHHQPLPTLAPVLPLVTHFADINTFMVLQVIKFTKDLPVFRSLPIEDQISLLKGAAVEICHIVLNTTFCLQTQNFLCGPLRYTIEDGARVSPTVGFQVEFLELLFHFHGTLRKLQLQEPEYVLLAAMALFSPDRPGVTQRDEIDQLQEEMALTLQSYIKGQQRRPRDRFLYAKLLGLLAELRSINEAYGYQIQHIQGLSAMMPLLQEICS
# Thyrotropin receptor (Homo sapiens), sequence (P16473 whole entry, looked up): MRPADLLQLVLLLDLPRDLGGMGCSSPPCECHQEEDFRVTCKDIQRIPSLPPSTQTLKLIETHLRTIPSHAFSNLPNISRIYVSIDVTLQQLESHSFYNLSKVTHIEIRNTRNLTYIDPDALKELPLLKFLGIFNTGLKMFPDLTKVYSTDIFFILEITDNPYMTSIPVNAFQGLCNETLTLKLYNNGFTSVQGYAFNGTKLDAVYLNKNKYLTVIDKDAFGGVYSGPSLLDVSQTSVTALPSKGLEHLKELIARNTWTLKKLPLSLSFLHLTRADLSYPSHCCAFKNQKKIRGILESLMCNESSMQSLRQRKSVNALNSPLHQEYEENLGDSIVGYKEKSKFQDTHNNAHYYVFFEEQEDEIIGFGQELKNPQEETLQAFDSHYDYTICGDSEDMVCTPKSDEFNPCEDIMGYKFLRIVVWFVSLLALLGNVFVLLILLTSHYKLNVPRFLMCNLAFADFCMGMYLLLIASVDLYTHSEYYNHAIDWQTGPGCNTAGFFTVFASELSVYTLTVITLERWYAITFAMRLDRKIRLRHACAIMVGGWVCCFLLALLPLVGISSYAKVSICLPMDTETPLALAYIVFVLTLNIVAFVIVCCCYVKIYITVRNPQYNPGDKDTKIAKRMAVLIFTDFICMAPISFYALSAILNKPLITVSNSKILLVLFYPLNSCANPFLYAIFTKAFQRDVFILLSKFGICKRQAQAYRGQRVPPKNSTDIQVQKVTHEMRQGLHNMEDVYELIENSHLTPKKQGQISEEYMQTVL
smiles,measurement,setting,value
CCC[CH2][Sn]([Cl])([CH2]CCC)[CH2]CCC,Potency,[1],1.1 µM (active)
same,Potency,[2],2.17 µM (active) and 1.22 µM (active)
same,Potency,[3],31.8 µM (active) and 39.9 µM (active)
same,Potency,[4],546 nM (active) and 545 nM (active)
same,Potency,[5],1.54 µM (active) and 686 nM (active)
same,Potency,[6],244 nM (active) and 386 nM (active)
same,Potency,[7],inactive
same,Potency,[8],1.09 µM (active) and 864 nM (active)
same,Potency,[9],310 nM (active) and 1.1 µM (active)
Clc1cccc(C(Cl)(Cl)Cl)n1,Potency,[1],inactive
same,Potency,[2],inactive
same,Potency,[3],inactive
same,Potency,[4],inactive
same,Potency,[5],inactive
same,Potency,[8],inactive
same,Potency,[9],inactive
C[N+](C)(C)CC(=O)O,Potency,[1],inactive
same,Potency,[10],inactive
same,Potency,[2],inactive
same,Potency,[4],inactive
same,Potency,[5],inactive
same,Potency,[8],inactive
same,Potency,[9],inactive
CCCCCCCCCC(CC)c1ccc(S(=O)(=O)O)cc1 (stereo not given),Potency,[11],inactive
same,Potency,[10],inactive
same,Potency,[2],61.8 µM (active) and inactive
same,Potency,[5],inactive
CC(C)Nc1ccc(Nc2ccccc2)cc1,Potency,[1],19.4 µM (active) and 21.9 µM (active)
same,Potency,[2],27.2 µM (active) and 61.1 µM (active)
same,Potency,[5],54.3 µM (active)
same,Potency,[6],inactive
same,Potency,[7],13.6 µM (active) and 27.3 µM (active)
same,Potency,[8],43.1 µM (active)
same,Potency,[12],54.3 µM (active) and inactive
same,Potency,[13],inactive and 19.3 µM (active)
O=S(=O)(O)C(F)(F)C(F)(F)C(F)(F)C(F)(F)C(F)(F)C(F)(F)C(F)(F)C(F)(F)F,Potency,[1],inactive and 19.5 µM (active)
same,Potency,[14],inactive
same,outcome,[15],inactive
same,Potency,[16],inactive
same,Potency,[10],inactive
same,outcome,[17],inactive
same,Potency,[2],inactive
same,Potency,[3],75.8 µM (active) and 71 µM (active)
same,Potency,[4],inactive
same,Potency,[5],inactive
same,Potency,[8],inactive
same,Potency,[12],inactive and 5.45 µM (active)
same,Potency,[13],inactive
same,Potency,[18],inactive
same,Potency,[9],33 µM (active) and 49 µM (active) and 12.3 µM (active)
COP(=O)(NC(C)=O)SC (stereo not given),Potency,[1],inactive
same,Potency,[2],inactive
same,Potency,[3],inactive
same,Potency,[4],inactive
same,Potency,[5],inactive
same,Potency,[6],inactive
same,Potency,[7],inactive
same,Potency,[8],inactive
same,Potency,[9],inactive
C[N+](C)(C)C,Potency,[1],inactive
same,Potency,[19],inactive
same,Potency,[2],inactive
same,Potency,[3],inactive
same,Potency,[4],inactive
same,Potency,[5],inactive
same,Potency,[6],inactive
same,Potency,[7],inactive
same,Potency,[8],inactive
same,Potency,[18],inactive
same,Potency,[9],inactive
CC(C)=CC1C(C(=O)OCN2C(=O)C3=C(CCCC3)C2=O)C1(C)C (stereo not given),Potency,[11],inactive
same,Potency,[2],inactive
same,Potency,[3],inactive
same,Potency,[5],inactive
same,Potency,[8],inactive
same,Potency,[13],inactive
same,Potency,[9],inactive
CC(C)CON=O,Potency,[1],inactive
same,Potency,[20],inactive
same,Potency,[19],inactive
same,Potency,[2],inactive
same,Potency,[4],inactive
same,Potency,[5],inactive
same,Potency,[6],inactive
same,Potency,[7],inactive
same,Potency,[8],inactive
same,Potency,[18],inactive
same,Potency,[9],inactive
S=c1[nH]c2ccccc2[nH]1,Potency,[1],inactive
same,Potency,[20],inactive
same,Potency,[19],inactive
same,Potency,[2],inactive
same,Potency,[4],inactive
same,Potency,[5],inactive
same,Potency,[6],54.6 µM (active) and inactive
same,Potency,[7],inactive
same,Potency,[8],inactive
same,Potency,[13],inactive
same,Potency,[18],inactive
same,Potency,[9],inactive
